Structures are written as SMILES. “And” between values parts separate entries of the source, which are not always exact repeats. Identical values can stand only once. Hit rate of the full screen: of about 310,000 compounds, about 1,000 (0.32%) were called active. Only a sample is shown. Potency and affinity values are given separately. Values without a mark were called inactive. How the calls were made is not given here.

A short description of the experiment: Inhibition of PhoP regulon, Salmonella typhi GFP reporter cells, confirmation, 4 h (AID 1850).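 Further: 0% = induced wells with vehicle and 100% = uninduced wells.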 The conditions noted are these: Salmonella Typhi PhoP-promoter GFP reporter, fluorescence, at 50 µM, stronger effect = higher value.
Turning to `Cc1cc(S(=O)(=O)Nc2ccc(C(=O)N3CCN(c4ccccc4O)CC3)cc2)ccc1F`, the inhibition is -8.67%.

In the case of `COc1ccc(Cn2cc(F)c(=O)n(C)c2=O)cc1[N+](=O)[O-]`, the inhibition was 4.35%.

As to `Cc1ccc(S(=O)(=O)N2CCCC(C(=O)NCC3COCCO3)C2)cc1` (configuration not stated), the inhibition was -3.93%.

`COc1cc([N+](=O)[O-])cc(/C=N\NC(=O)C2COc3ccccc3O2)c1O` (configuration not stated): the inhibition is 16.3%.

With `O=C(N/N=C\c1ccc(-c2ccccc2[N+](=O)[O-])o1)C1COc2ccccc2O1` (configuration not stated), the inhibition is 6.46%.

`O=C(N/N=C\c1ccc(O)c([N+](=O)[O-])c1)C1COc2ccccc2O1` (configuration not stated): the inhibition was 1.19%.

For the compound `O=C(N/N=C/c1cccc([N+](=O)[O-])c1)C1COc2ccccc2O1` (configuration not stated), the inhibition was -0.57%.

Consider `CCOC(=O)C1(Cc2ccccc2C(F)(F)F)CCN(Cc2ccon2)CC1`, for which the inhibition is -14.2%.

Consider `O=C(Cn1cnc(S(=O)(=O)N2CCCC2)c1)Nc1cccc(Br)c1`, for which the inhibition is -2.76%.

In the case of `O=C(Nn1cnnc1)c1ccccc1-c1ccccc1`, the inhibition was 9.02%.

Take `COc1cccc(-c2ccc3nnc(SCC(=O)N4CCCC4)n3n2)c1`: the inhibition is 1.13%.

For the compound `CCN1C(=O)NC(c2ccc(Cl)cc2)C2=C1CCCC2=O` (configuration not stated), the inhibition is -16.4%.

Turning to `OCCN1CCN(CC(O)COC(c2ccc(F)cc2)c2ccc(F)cc2)CC1` (configuration not stated), the inhibition is -5.69%.

In the case of `O=C(CN1CCCC1)N1CCCC(c2ccc(F)cc2)c2ccc(F)cc21` (configuration not stated), the inhibition was -12.7%.

`N/C(CC(=O)Nc1ccc(F)c(Cl)c1)=N\OC(=O)c1cccs1`: the inhibition is -6.75%.

As for `CC(=O)Cc1nsc(Nc2ccc(C)cc2)n1`, the inhibition was 0.05%.

In the case of `COC(=O)c1cc(-c2cccc([N+](=O)[O-])c2)c2c(=O)n(C)c(=O)n(C)c2n1`, the inhibition was 0.74%.

As for `CC1CCC(C(C)C)C(OC(=O)Cn2c(-c3ccccc3)[n+](C)c3ccccc32)C1` (configuration not stated), the inhibition is 7.04% and -8.34%.

In the case of `CC1CCC(C(C)C)C(OC(=O)Cn2c(-c3ccc(F)cc3)[n+](C)c3ccccc32)C1` (configuration not stated), the inhibition is 9.13%.

Take `CC1CCC(C(C)C)C(OC(=O)CSc2nccc(=O)[nH]2)C1` (configuration not stated): the inhibition is -9.72%.

For `CC1CCC(C(C)C)C(OC(=O)Cn2c(-c3ccc(Br)cc3)[n+](C)c3ccccc32)C1` (configuration not stated), the inhibition is -12.1%.

For the compound `CC1CCC(C(C)C)C(OC(=O)COC(=O)c2ccccc2N)C1` (configuration not stated), the inhibition was -3.26%.

As to `CC1CCC(C(C)C)C(OC(=O)COC(=O)c2ccc(N)cc2)C1` (configuration not stated), the inhibition is -3.86%.

Take `CCOC(=O)c1cnc2ccc(OC)cc2c1NCCN1CCOCC1`: the inhibition was -3.63%.

For the compound `COc1ccc(OC)c(NC(=O)c2nnn(CC(=O)Nc3ccc4c(c3)OCO4)c2N)c1`, the inhibition was -17.1%.

Turning to `CN(C(=O)C1CCN(S(=O)(=O)c2cccs2)CC1)C1CCCCC1`, the inhibition was -11.4%.

Turning to `Cc1cc(=O)oc2cc(OCCCC[n+]3ccccc3)ccc12`, the inhibition was -6.05%.

In the case of `CC(=O)Nc1ccc(OCCC[n+]2ccccc2)cc1`, the inhibition was -5.56%.

As to `CCC(C)(C)c1ccc(OCCCC[n+]2cccc(C)c2C)c(C(C)(C)CC)c1`, the inhibition was 9.55%.

Turning to `CC(=O)Nc1ccc(OCCC[n+]2cccc(C(=O)[O-])c2)cc1`, the inhibition was 5.76%.

As for `CCCCCc1ccc(OCCCC[n+]2ccc(C)cc2)c(CCCCC)c1`, the inhibition is -3.58%.

`Cc1ccc[n+](Cc2ccc([N+](=O)[O-])cc2)c1`: the inhibition was -2.48%.

Regarding `CCCCOc1ccc(CCN)cc1Cl`, the inhibition was -8.19%.

As for `CCC(C)(C)c1ccc(OCCCC[n+]2ccc(C)cc2)c(C(C)(C)CC)c1`, the inhibition was 6.7%.

As to `COc1ccc(N(C(C)C(=O)N/N=C/c2ccc(OCC(C)C)cc2)S(C)(=O)=O)cc1` (configuration not stated), the inhibition is -7.5%.

`O=c1[nH]c(=O)n(C2CCCCCC2)c(O)c1C=NCc1cccnc1`: the inhibition is 0.08%.

For the compound `Cn1nc(CC(=O)Nc2ncc(Br)s2)c2ccccc2c1=O`, the inhibition was -7.27%.

Consider `COc1ccc(S(=O)(=O)N2CCCC(C(=O)NC3CC3)C2)cc1Cl` (configuration not stated), for which the inhibition was 4.9%.

Take `CC1CCCN(C2=NC(=O)/C(=C/c3cn(-c4ccccc4)nc3-c3cccc(S(=O)(=O)N(C)C)c3)S2)C1` (configuration not stated): the inhibition is -7.62%.

In the case of `Cc1cc(Br)c(NC(=O)COC(=O)CSc2nnc(-c3ccc(Cl)cc3)o2)c(Br)c1`, the inhibition is 6%.

As to `Cc1ccc(S(=O)(=O)NCCC(=O)Nc2ccc(Cl)c(Cl)c2)cc1`, the inhibition is -0.17%.

For `COCc1cc(=O)n2[nH]c(N)nc2n1`, the inhibition is 6.29%.

As for `CCOC(=O)[C@@H]1[C@H]2COc3cc(OC)ccc3[C@@H]2N2C(=O)N(c3ccc(C)cc3)C(=O)[C@]12C`, the inhibition was -2.59%.

Take `CCn1c(/C=C/N(C)c2ccccc2)[n+](CC)c2ccc(Cl)cc21`: the inhibition is 20.2%.

Consider `CC[n+]1c(/C=C/N(C)c2ccccc2)sc2ccc(Cl)cc21`, for which the inhibition is -2.8%.

`Cc1ccc(SCC(=O)NCCSC(C)(C)C)cc1`: the inhibition is -5.44%.

For the compound `CC(=O)Nc1ccc(S(=O)(=O)NCCCc2ccccc2)cc1`, the inhibition was -4.81%.

With `Cc1ccc2sc(N(CCCN(C)C)C(=O)c3nc4ccccc4s3)nc2c1C`, the inhibition is 11.1%.

On to `Cc1ccc2nc(N(CCCN(C)C)C(=O)c3ccc(Br)s3)sc2c1`, for which the inhibition was 4.27%.

On to `CC(NCc1ccccc1Cl)C(O)c1ccccc1` (configuration not stated), for which the inhibition is 3.04%.

As to `CC(NCc1ccc(Cl)cc1Cl)C(O)c1ccccc1` (configuration not stated), the inhibition is -10%.

Turning to `CC(NCc1ccc(Cl)cc1)C(O)c1ccccc1` (configuration not stated), the inhibition was 32.7%.

For `CSc1ccc(CNC(C)C(O)c2ccccc2)cc1` (configuration not stated), the inhibition is 20.7%.

For the compound `CCOc1ccc(-c2nc(CSCC(=O)NC3CC3)c(C)o2)cc1`, the inhibition was 5.51%.

Regarding `O=C(Nc1cc(Cl)ccc1-n1cncn1)c1ccc(F)c(S(=O)(=O)N2CCOCC2)c1`, the inhibition is 6.99%.

As for `CC(C)c1ccc(NC(=S)N2CCN(Cc3ccccc3)CC2)cc1`, the inhibition is 14.4%.

As for `COc1ccc(CNc2nc3ccccc3n2CCN2CCOCC2)cc1`, the inhibition is 14.4%.

Regarding `COc1ccc(CC(=O)N2CCC(Nc3nc4ccccc4n3Cc3ccc(F)cc3)CC2)cc1`, the inhibition was 8.15%.

As to `CC(C)=C(NC(=O)c1ccccc1Br)C(=O)NCCc1nc2ccccc2[nH]1`, the inhibition was 3.02%.

As for `Cc1ccccc1Nc1nc(Nc2ccccc2C)nc(SC2=NCCS2)n1`, the inhibition is 5.86%.

As for `CCCCNC(=S)NCC(c1ccccc1)c1c[nH]c2ccccc12` (configuration not stated), the inhibition is 0.6%.

In the case of `OC(CNCC(c1ccc(Cl)cc1Cl)c1c[nH]c2ccccc12)c1ccccc1` (configuration not stated), the inhibition is -5.36%.

`O=C(O)CCN1C(=O)c2ccc(NC(=O)C(c3ccccc3)c3ccccc3)cc2C1=O`: the inhibition is 3.59%.

Consider `Cn1c(=O)c2c(ncn2CC(=O)Nc2nc(-c3ccccc3Cl)cs2)n(C)c1=O`, for which the inhibition was 21.1%.

Consider `CCc1ccc2nc3nc(C)cc(C)c3c(N)c2c1`, for which the inhibition was -15%.

In the case of `Cc1cc(C)c2c(N)c3cccc(C)c3nc2n1`, the inhibition is -7.17%.

With `CC(=O)c1ccc(NC(=O)CSc2nc(N)c3cc4c(nc3n2)CCCC4)cc1`, the inhibition is -7.23%.

Consider `Cc1cc(C)c(OCC(=O)OCC(=O)NCCC2=CCCCC2)c(C)c1`, for which the inhibition is 1.39%.

On to `CC12CN3CCN(C1)CC(C)(C3)C2=NN`, for which the inhibition is 6.55%.

Consider `NC(=S)N/N=C/c1c(O)ccc2ccccc12`, for which the inhibition is -1.9%.

Consider `Cc1ccc(C(=O)N/N=C/c2c(O)ccc3ccccc23)cn1`, for which the inhibition was -2.29%.

As for `O=C(N/N=C\c1c(O)ccc2ccccc12)c1ccc(O)cc1`, the inhibition was -4.79%.

As for `O=c1c2ccccc2nc(N/N=C/c2ccc(O)cc2)n1O`, the inhibition was 10.2%.

Regarding `Cc1ccccc1/C=N/Nc1nc2ccccc2c(=O)n1O`, the inhibition is -20.3%.

Take `Oc1ccc2ccccc2c1/C=N/Nc1ccccc1`: the inhibition is -3.44%.

On to `CC(C)(C)C(=O)Nc1ccnn1C1CCN(C(=O)c2ccc(Cl)cc2F)CC1`, for which the inhibition is -1.83%.

Take `Cc1cc(OCc2nc(-c3cccnc3)no2)c(C)cc1Br`: the inhibition is -4.41%.

`O=C1[C@@H]2Cc3c([nH]c4ccccc34)C(c3cccc(Br)c3)N2C(=O)CN1C1CCN(Cc2ccccc2)CC1` (some centres not stated): the inhibition is 0.55%.

`CCOc1cc(C(=O)Nc2ccccc2N2CCOCC2)ccc1OCC(=O)N1CCCCC1`: the inhibition is -2.04%.

Take `CC1Oc2cc3c(-c4c(O)cc(O)c5c(O)c6c(cc45)OC(C)C(C)C6=O)c(O)cc(O)c3c(O)c2C(=O)C1C` (configuration not stated): the inhibition is 15.3%.

Take `C[C@@H]1Cc2c(O)c(O)cc(O)c2C(=O)O1`: the inhibition is 6.45%.

For `Cc1cnc(C(=O)NC2CC(C)(C)Cc3c2cnn3-c2cccc(F)c2)cn1` (configuration not stated), the inhibition is -5.99%.

Regarding `NC(=O)c1ccc(SCC(=O)OCC(=O)NCc2ccco2)c([N+](=O)[O-])c1`, the inhibition is -1.63%.

As to `Nc1nnc(-c2ccccc2)c(-c2ccccc2)n1`, the inhibition was -9.89%.

Take `Nc1nc(N)nc(-c2cccc(Cl)c2Cl)n1`: the inhibition is -6.05%.

For `CC(=O)N1CCN(S(=O)(=O)c2cccc(C(=O)Nc3ccccc3N3CCCC3)c2)CC1`, the inhibition is -2.62%.

On to `O=C(O)[C@H](Cc1ccccc1)NC(=O)N1CCOCC1`, for which the inhibition was -2.76%.

With `O=C(CCNC(=O)c1ccc(Br)cc1)NCc1cccnc1`, the inhibition was -2.13%.

As for `COc1ccc2c(C(=O)CN3CCN(CCO)CC3)c[nH]c2c1`, the inhibition is -2.19%.

Take `COc1ccc2[nH]cc(C(=O)CCl)c2c1`: the inhibition is 30.9%.

As to `CCc1nc(SCC#N)c(C#N)cc1C`, the inhibition is -1.52%.

`CCC[C@H](CN[C@@H](CNC)[C@H](C)O)NCCc1ccc(OC)cc1`: the inhibition is -14.6%.

Take `COc1ccccc1CCNCc1cccc(C(F)(F)F)c1`: the inhibition was 2.37%.

`CC(CCc1ccccc1)NCc1cccc2ccccc12` (configuration not stated): the inhibition was -6.36%.

As to `CNC[C@@H](C)NC[C@@H](Cc1ccccc1)NCCc1ccccc1`, the inhibition was 19.6%.

With `CC(Cc1cccc(C(F)(F)F)c1)NCCOC(=O)c1ccccc1` (configuration not stated), the inhibition is 12.2% and -11.7%.

On to `CCC[C@@H](CN[C@@H](CNC)[C@H](C)CC)NCC1CCC(C(C)(C)C)CC1` (some centres not stated), for which the inhibition is 11.1%.

The record behind these values is PubChem BioAssay AID1850 (Southern Research Specialized Biocontainment Screening …, 2009).
